Laboratory results as given in publication PMC7819943, “Rice protein-binding microarrays: a tool to detect cis-acting elements near promoter regions in rice”.
In all, about 35,000 sequences were measured (“fluorescence intensity (a.u.)”: median about 10,000, highest 2% from about 52,000 on). This excerpt belongs to a sample that is enriched for the highest values.

biological target: T1, OsWOX13 (Oryza sativa, UniProt Q5QMM3 1-267); assay: protein-binding microarray (RPBM); PBS, 2% BSA, 51.3 ng/ul salmon testes DNA, 50 uM zinc acetate, 200 nM TF, 25 C, 1 h; high values mean tight binding; settings: protein: recombinant; tags: N-terminal polyhistidine and DsRed monomer fusion (pET32a); label: CyDye5-dUTP incorporated in the synthesized complementary strand; 3' TTTTT single-stranded linker to array surface; dsDNA, one strand shown
T1 sequence: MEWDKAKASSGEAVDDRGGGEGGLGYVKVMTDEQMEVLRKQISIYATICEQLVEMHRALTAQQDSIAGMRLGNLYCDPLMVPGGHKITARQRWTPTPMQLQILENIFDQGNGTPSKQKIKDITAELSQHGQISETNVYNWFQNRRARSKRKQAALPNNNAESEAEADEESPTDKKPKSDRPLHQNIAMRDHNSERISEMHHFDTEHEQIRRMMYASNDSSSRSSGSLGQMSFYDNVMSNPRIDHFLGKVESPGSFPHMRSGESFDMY
In short: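 An Axon 4000B scanner gave the binding signal as per-feature fluorescence intensity in arbitrary units. This followed washing of a custom Agilent array that had been incubated for 1 h at 25 °C with 200 nM protein in PBS, 2% BSA, salmon testes DNA and 50 µM zinc acetate. The proteins were transcription factors fused at the N-terminus to polyhistidine and DsRed, expressed in E. coli BL21-CodonPlus and purified on Ni–NTA.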

Sequence | binding signal
TTTGGATTGATCATGGTCATTTGTACTTTTGTAGTCTTTACGGAGTCACCTAGTGCAG | 21500 fluorescence intensity (a.u.)
AATTGACGTAATTTCAGGTCGTATTTGTGGTGCAACAACCCGGAGTCACCTAGTGCAG | 16600 fluorescence intensity (a.u.)
TATTAATTAATTAACCTTAATTAATAAACAGGCAAAAGAACGGAGTCACCTAGTGCAG | 40700 fluorescence intensity (a.u.)
ATCTTAATTGAAACAAACACAGCTTTAGTATATGCATGTCCGGAGTCACCTAGTGCAG | 58900 fluorescence intensity (a.u.)
CAAAACTAAAATGTTATCATATAATTATATATTTAAGACCCGGAGTCACCTAGTGCAG | 8760 fluorescence intensity (a.u.)
TTTACTAAGCAATCAAGATAACCTGATGTGCCTATCCATCCGGAGTCACCTAGTGCAG | 10200 fluorescence intensity (a.u.)
ATTGATTTAATGAAAATAATTTAATATTATAAATATTACTCGGAGTCACCTAGTGCAG | 35700 fluorescence intensity (a.u.)
TATGACAGGTGGGATTAGGTATTAATAGTGTAGTATGTAACGGAGTCACCTAGTGCAG | 8510 fluorescence intensity (a.u.)
GCTTGATGACCAAGTATATATAAACATGTCAGTGATTATTCGGAGTCACCTAGTGCAG | 5670 fluorescence intensity (a.u.)
TGCTTTATTATTTGATTGATTGATCACTTGTTGGATGGGACGGAGTCACCTAGTGCAG | 64200 fluorescence intensity (a.u.)
CTAGTAATTACAAACATTGGAACTGAGTTTTGGTTGGGGTCGGAGTCACCTAGTGCAG | 23800 fluorescence intensity (a.u.)
AAAATTGATATGTAATTATGACACACTTACGTCGGATATGCGGAGTCACCTAGTGCAG | 64500 fluorescence intensity (a.u.)
ACATGACTAATCTTATTGACTTAAGAGCTGATTAGGATACCGGAGTCACCTAGTGCAG | 20200 fluorescence intensity (a.u.)
TGACTTGATTAATTGCTTCTATGTTTGGCACCCAATTAATCGGAGTCACCTAGTGCAG | 44900 fluorescence intensity (a.u.)
CCTGATTGGTTGTATTGCTTGAAGTAGACTATTGAGATTGCGGAGTCACCTAGTGCAG | 60200 fluorescence intensity (a.u.)
CAACTGATTTTATCACGTTCTAAAATATGCCATCATCTTTCGGAGTCACCTAGTGCAG | 12300 fluorescence intensity (a.u.)
TTGATACTCTGATGATTGTAAAGTAAATTGTTTGAAATTTCGGAGTCACCTAGTGCAG | 9650 fluorescence intensity (a.u.)
CTTTAATTTCTTCTTCTTTTCCACATATAATAATAATATACGGAGTCACCTAGTGCAG | 4030 fluorescence intensity (a.u.)
GTAATTAACAGCAATCAGCAAGTGGCCTAATTGCCAACCTCGGAGTCACCTAGTGCAG | 56700 fluorescence intensity (a.u.)
CACAATTCCTTCTAATTATTTGATAATCAAGTTTCTCCTTCGGAGTCACCTAGTGCAG | 9620 fluorescence intensity (a.u.)
AATTTAATCTTTAATTAATTTATTTCTCGCCTCTCTTAACCGGAGTCACCTAGTGCAG | 4610 fluorescence intensity (a.u.)

Sequence | binding signal
TCTGACCTGAAAGTCTCAATCAGACAGCTTTCGAAAAGGACGGAGTCACCTAGTGCAG | 4260 fluorescence intensity (a.u.)
TATGAATTGGCTATTAAATTGACTATAAATGATTTAGAGCCGGAGTCACCTAGTGCAG | 37200 fluorescence intensity (a.u.)
AATTAATAAAATAAATCTATTACAGTTAACTAAAGGTATTCGGAGTCACCTAGTGCAG | 5780 fluorescence intensity (a.u.)
CACTTGATTAATTTATCCTCTCCTCGCGTCGCTGTCGCGTCGGAGTCACCTAGTGCAG | 52700 fluorescence intensity (a.u.)
TGTTAGATTTAATGTAATTGATTTGATATTTTAGATATTGCGGAGTCACCTAGTGCAG | 49700 fluorescence intensity (a.u.)
GACTCTATCTAGAAATTAAATTTAATCAACACATGTAAGTCGGAGTCACCTAGTGCAG | 12800 fluorescence intensity (a.u.)
AGTGACCTCAATTGATCATTCCCTCATCCTTTAGTCAAGCCGGAGTCACCTAGTGCAG | 3990 fluorescence intensity (a.u.)
AATAATGATAACTGATAAGGGTTTGTTTAGTCTGGATGAACGGAGTCACCTAGTGCAG | 18800 fluorescence intensity (a.u.)
GCTAATCATAGACTAATTAGACTCAAAAGATTAGTCTCGCCGGAGTCACCTAGTGCAG | 52800 fluorescence intensity (a.u.)
TCCCCTTGATTGATTGATCACCATTATTATAACATCCTCTCGGAGTCACCTAGTGCAG | 64400 fluorescence intensity (a.u.)
TTAATGACTATTTAGTTGACATGTAAGAAACAGGGGATTTCGGAGTCACCTAGTGCAG | 3450 fluorescence intensity (a.u.)
GAAATTAAACTAATATTTCGGCCCATCAAGGGCTCGCTTGCGGAGTCACCTAGTGCAG | 8580 fluorescence intensity (a.u.)
ATATCAATTAATGCTTCAAGATTAGCACCCATATTATATGCGGAGTCACCTAGTGCAG | 35100 fluorescence intensity (a.u.)
TTAAAATAATTGACAAGATAGATTAATATTTGGTATATCACGGAGTCACCTAGTGCAG | 26400 fluorescence intensity (a.u.)
AATGCTTGATTGCACTTCGCTGTTCAGTTCATCATGCCTACGGAGTCACCTAGTGCAG | 27400 fluorescence intensity (a.u.)
AAATCCCACTCCAATCACCACCACCTCTTCTCCAATTCCACGGAGTCACCTAGTGCAG | 3840 fluorescence intensity (a.u.)
CAAAATTAAACTTTAAAATTCAGACTTCAGACTCCAGTGCCGGAGTCACCTAGTGCAG | 13400 fluorescence intensity (a.u.)
CCGCACTCTATTATTGTATTGATTAGCTTGTGTCATTCGCCGGAGTCACCTAGTGCAG | 20500 fluorescence intensity (a.u.)
GTGATTGATGTAAATGCCTTAACGGTCCAGCACCTCAGCTCGGAGTCACCTAGTGCAG | 61200 fluorescence intensity (a.u.)
TTGACATCATCATTGACGTGATAGATATAGTATATTAGACCGGAGTCACCTAGTGCAG | 17000 fluorescence intensity (a.u.)
GAACAATAGATTAATATATAATTAAATAAATATTAGTCAACGGAGTCACCTAGTGCAG | 25100 fluorescence intensity (a.u.)
